The text below walks through data of PubChem BioAssay.

Experiment [1] in a line: blockers of polyQ-driven CASP3 activation – cell-based (AID 1583). The settings on record: polyglutamine-induced caspase-3 activation, cell assay; stronger effect = higher value;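 tested at 10 µM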.
Experiment [2] is described as follows: yeast 75Q aggregation reduction – 75Q-TubU reporter (AID 1593). The settings on record: Yeast 75Q polyglutamine aggregation reporter.
A short description of experiment [3]: restoration of touch response, mutant HTT neurons – whole organism, C. elegans mechanosensory neurons, N-terminal huntingtin (AID 1599). As to conditions: C. elegans polyQ-huntingtin mechanosensory neurons, stronger effect = higher value.
Experiment [4] in a line: blockers of cytochrome c efflux from mitochondria – biochemical, purified mitochondria (AID 1603).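 Further: mouse liver mitochondria challenged with calcium chloride; signal normalized to the plate average as 100%.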 As to conditions: stronger effect = lower value.
The nature of experiment [5]: polyglutamine aggregate formation blockers (AID 1604). As to conditions: polyglutamine-induced protein aggregation inhibition assay; stronger effect = higher value; tested at 2.5 µM.
A short description of experiment [6]: glutamate transport activators, MN-1 cells, MN-1 cell line (AID 1612).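 Further: tested at 1 µM final; 0% = mean of DMSO vehicle wells on each plate; positive means more glutamate uptake than control and negative means less.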 As to conditions: MN-1 motor neuron cells, stronger effect = higher value.
Experiment [7] is described as follows: 75Q-TubH aggregate inhibition, S. cerevisiae, yeast (AID 1616). As to conditions: S. cerevisiae 75Q-TubH polyglutamine aggregation suppression; stronger effect = higher value.
Experiment [8] in a line: P. berghei load reduction in hepatocytes – cell-based, HepG2, luciferase luminescence, HepG2 viability, primary screen (AID 624349).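 Further: 100% = mean of DMSO negative control wells on the same plate.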 The settings on record: P. berghei liver stage in HepG2, luciferase luminescence, concentration not given here; parasite load remaining: stronger effect = lower value; viability: measured here: HepG2 viability without parasites.
The target in experiment [9] is 6-phosphogluconate dehydrogenase, decarboxylating (Homo sapiens) (UniProt P52209). In words: inhibition of human phosphogluconate dehydrogenase – biochemical, recombinant enzyme, NADPH absorbance, primary screen (AID 1159550;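 active means at least 20% inhibition of 6-phosphogluconate dehydrogenase activity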). The settings on record: recombinant 6PGD, NADPH absorbance 341 nm; at 10 µM; stronger effect = higher value.
6-phosphogluconate dehydrogenase, decarboxylating (Homo sapiens), sequence (P52209 whole entry, looked up): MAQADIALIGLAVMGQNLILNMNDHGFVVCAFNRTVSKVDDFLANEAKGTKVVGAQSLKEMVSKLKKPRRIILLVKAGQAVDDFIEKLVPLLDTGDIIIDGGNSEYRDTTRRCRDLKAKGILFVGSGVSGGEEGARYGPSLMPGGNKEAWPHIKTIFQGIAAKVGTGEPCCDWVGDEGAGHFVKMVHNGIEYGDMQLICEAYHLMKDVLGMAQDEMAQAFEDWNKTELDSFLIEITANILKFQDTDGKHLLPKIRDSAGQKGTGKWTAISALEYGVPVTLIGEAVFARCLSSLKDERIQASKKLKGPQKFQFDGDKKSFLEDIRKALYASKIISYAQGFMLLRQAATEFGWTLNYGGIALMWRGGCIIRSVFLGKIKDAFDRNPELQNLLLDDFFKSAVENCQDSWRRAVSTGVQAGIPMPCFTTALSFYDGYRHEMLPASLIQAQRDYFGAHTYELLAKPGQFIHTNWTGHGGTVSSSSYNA
Experiment [10] can be described thus: EMT-state selective cytotoxicity in co-culture – imaging, PC-3E GFP, TEM4-18 mCherry, primary screen (AID 1345086;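 active means compounds killing one labelled cell type while sparing the other, by normalised counts and ratio limits, not self-fluorescent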;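 on all read-outs here: cells exposed to compound for 72 h before imaging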;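 on red/green cell ratio (normalised): normalised mesenchymal count divided by normalised epithelial count so high means epithelial killing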). As to conditions: PC-3E GFP / TEM4-18 mCherry co-culture, imaging cell counts, at 1 µM; for red/green cell ratio (normalised): actives lie on both sides, counts scaled to control wells, 1 = unselective.
The nature of experiment [11]: viability loss with induced miR-34 in A549 – imaging, A549 dox-inducible miR-34, nuclei and caspase counts, primary screen (AID 1347080;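 active means compounds whose cell count with miR-34 switched on is under 0.7 times the count with it off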). As to conditions: A549 miR-34 inducible, Hoechst nuclei count, 48 h.
Experiment [12] can be described thus: MELAS cybrid and Rieske KO viability enhancers – cell-based, MELAS cybrids, Rieske KO mouse fibroblasts, CellTiter-Glo, primary screen (AID 1508586;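 active means mean z-score across replicates of 1.96 or higher in either the MELAS or the Rieske mutant cell line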;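 further: z relative to plate mean and SD of compound and empty wells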). The settings on record: low glucose. A general note: Cellular ATP, detected with luciferase, serves as a proxy for viable cell number.
In experiment [13] the target is NAD(+) hydrolase SARM1 (Homo sapiens) (UniProt Q6SZW1). Description: blocking NAD cleavage by SARM1 SAM-TIR – cell lysate, NAD-Glo luminescence (AID 1508614;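 active means compound whose remaining NAD level is above about 45 nM, limit read from the data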). The settings on record: SAM-TIR HEK293T lysate NADase, at 1 µM, stronger effect = higher value.
NAD(+) hydrolase SARM1 (Homo sapiens), sequence (Q6SZW1 whole entry, looked up, the tested form may be a part): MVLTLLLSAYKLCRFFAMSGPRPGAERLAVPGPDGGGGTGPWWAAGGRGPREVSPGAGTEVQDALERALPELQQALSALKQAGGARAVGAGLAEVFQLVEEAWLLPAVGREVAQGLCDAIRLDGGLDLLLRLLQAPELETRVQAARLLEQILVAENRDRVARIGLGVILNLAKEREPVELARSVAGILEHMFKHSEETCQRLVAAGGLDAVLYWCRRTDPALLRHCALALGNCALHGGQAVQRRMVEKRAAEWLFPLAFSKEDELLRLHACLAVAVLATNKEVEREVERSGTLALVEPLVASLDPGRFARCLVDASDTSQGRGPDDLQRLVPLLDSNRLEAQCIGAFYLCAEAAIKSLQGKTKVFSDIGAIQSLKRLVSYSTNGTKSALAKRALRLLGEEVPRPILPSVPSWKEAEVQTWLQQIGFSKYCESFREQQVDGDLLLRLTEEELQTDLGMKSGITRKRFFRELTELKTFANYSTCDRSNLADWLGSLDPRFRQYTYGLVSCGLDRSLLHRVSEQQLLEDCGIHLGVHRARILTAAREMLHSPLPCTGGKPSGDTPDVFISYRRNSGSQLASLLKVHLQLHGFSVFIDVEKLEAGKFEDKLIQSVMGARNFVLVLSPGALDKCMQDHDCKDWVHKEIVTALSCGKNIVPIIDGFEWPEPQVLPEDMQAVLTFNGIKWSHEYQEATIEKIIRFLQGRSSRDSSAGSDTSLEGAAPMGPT
Experiment [14] addresses Mitogen-activated protein kinase 7 (Homo sapiens) (UniProt Q13164). In words: Gal4-ERK5 driven luciferase induction – cell-based, HTS, primary screen (AID 1508626;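 active means luciferase signal above three times the same-plate solvent-only control wells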;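 further: luciferase driven by Gal4-ERK5 fusion binding five Gal4 sites before minimal TATA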). As to conditions: HeLa Gal4-ERK5 transactivation, 18 h, at 5 µM, stronger effect = higher value.
Experiment [15] in a line: GFP-Q80 aggregate reduction, neuronal-like cells, cell-based, NGF-treated PC12, GFPQ80 (AID 1614).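 Further: lower means fewer inclusions and 0 means no inclusions at all.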 As to conditions: PC12 NGF-treated GFP-polyQ80 inclusion reduction.
The mark [16] stands for this setting: measured here: epithelial PC-3E GFP cell survival.
The mark [17] stands for this setting: measured here: mesenchymal TEM4-18 mCherry cell survival.
The mark [18] stands for this setting: stronger effect = lower value, cell number ratio, induced over uninduced.
Setting [19] is: measured here: relative caspase fold change +Dox/-Dox.
The mark [20] stands for this setting: measured here: total cells with miR-34 induction, stronger effect = lower value.
The mark [21] stands for this setting: measured here: total cells without miR-34 induction.
The mark [22] stands for this setting: MELAS cybrid survival, CellTiter-Glo 48 h, stronger effect = higher value.
Setting [23] is: Rieske KO mouse fibroblast survival, CellTiter-Glo 72 h.

Several values for one entry are separate records, joined by “and”; a condition that tells them apart may be missing. Identical values can stand only once. For some of these results: Results with a measured potency or affinity are listed apart. Activity calls are given as the source filed them. Unless noted, no stated cut-off is given here; in the data, active means parasite load remaining mostly below about 12% (no sharp cut-off); inactive means mostly above about 10%.

Mitogen-activated protein kinase 7 (Homo sapiens), sequence (Q13164 whole entry, looked up, the tested form may be a part): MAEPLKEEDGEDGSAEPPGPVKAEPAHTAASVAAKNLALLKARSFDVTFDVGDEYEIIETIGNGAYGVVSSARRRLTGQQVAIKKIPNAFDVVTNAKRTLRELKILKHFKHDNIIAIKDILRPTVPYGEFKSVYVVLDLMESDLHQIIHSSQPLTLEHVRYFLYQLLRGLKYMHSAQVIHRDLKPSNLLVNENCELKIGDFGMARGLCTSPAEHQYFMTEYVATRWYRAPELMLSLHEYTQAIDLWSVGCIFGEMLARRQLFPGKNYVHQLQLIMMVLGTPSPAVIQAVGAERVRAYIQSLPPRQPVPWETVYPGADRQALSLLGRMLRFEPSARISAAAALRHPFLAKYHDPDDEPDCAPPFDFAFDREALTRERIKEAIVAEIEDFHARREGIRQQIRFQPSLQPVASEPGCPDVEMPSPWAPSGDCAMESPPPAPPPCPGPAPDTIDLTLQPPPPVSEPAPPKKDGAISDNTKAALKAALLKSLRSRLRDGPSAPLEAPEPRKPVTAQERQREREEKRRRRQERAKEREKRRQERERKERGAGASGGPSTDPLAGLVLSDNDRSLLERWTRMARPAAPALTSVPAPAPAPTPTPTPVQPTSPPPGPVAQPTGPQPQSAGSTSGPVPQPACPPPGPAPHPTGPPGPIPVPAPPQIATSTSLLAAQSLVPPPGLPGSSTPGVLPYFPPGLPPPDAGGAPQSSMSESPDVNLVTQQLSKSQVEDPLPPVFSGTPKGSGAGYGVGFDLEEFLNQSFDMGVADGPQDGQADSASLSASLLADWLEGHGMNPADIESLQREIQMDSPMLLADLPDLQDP

On to `CN1CCc2c(c3ccccc3n2Cc2ccccc2)C1`, for which the inhibition (in general, the relative decrease from the control value, in per cent) was 13.5% in experiment [1] and 10.8% (inactive) in experiment [9]. The compound further yielded a score in experiment [2] of 1.36. In experiment [3], the rescue above control was -5.3. In experiment [4], the cytochrome c release ratio was 1.12. Also, the inhibition of aggregation in [5] stood at 26.7%. For the same compound, in experiment [6], the glutamate uptake change was -0.3%. Further, the aggregation suppression score in [7] was 1.16. In addition, the parasite load remaining in experiment [8] is 52.3% (inactive) and 141% (inactive) and 69.3% (inactive). Moreover, in experiment [8], the viability (commonly a read-out of living cells in per cent, often relative to untreated cells) is 99% and 73.4% and 70.8%. Further, the red/green cell ratio (normalised) in [10] was 0.9 (inactive). Also, the normalised cell number in experiment [10] (setting [16]) is 0.92; in experiment [10] (setting [17]) it was 0.82. Besides, the fold change in experiment [11] (setting [18]) is 0.847 (inactive); in experiment [11] (setting [19]) it was 1.16. In addition, the cell count in experiment [11] (setting [20]) worked out at 8940; in experiment [11] (setting [21]), 10600. Further, the z-score in experiment [12] (setting [22]) is 0.038 (inactive); in experiment [12] (setting [23]), 0.0579. Further, in experiment [13], the remaining NAD was 10 nM (inactive).

In the case of `Cc1cc(C(C)(C)CC(C)(C)C)ccc1OCCOCC[N+](C)(C)Cc1ccccc1`, the inhibition is -7.8% in [1] and 18.8% (inactive) in experiment [9]. The compound also registered a score in experiment [2] of -0.1. Also, in [3], the rescue above control amounted to 0. Moreover, the cytochrome c release ratio in experiment [4] turned out to be 6.77. For the same compound, the inhibition of aggregation in experiment [5] amounted to 63.9%. Besides, the glutamate uptake change in [6] came out at 10.8%. In addition, the aggregation suppression score in experiment [7] is -0.0187. The parasite load remaining in experiment [8] is 26.8% (inactive) and 101% (inactive) and 11.6% (inactive). Moreover, in experiment [8], the viability is 87.1% and 82% and 145%. Besides, the red/green cell ratio (normalised) in experiment [10] is 1.11 (inactive). For the same compound, the normalised cell number in experiment [10] (setting [16]) was 0.89; in experiment [10] (setting [17]), 0.98. In addition, the fold change in experiment [11] (setting [18]) was 0.811 (inactive) and 0.9 (inactive); in experiment [11] (setting [19]), 1.18 and 1.77. Moreover, the cell count in experiment [11] (setting [20]) is 1940 and 8590; in experiment [11] (setting [21]) it was 2400 and 9540. The z-score in experiment [12] (setting [22]) was -1.41; in experiment [12] (setting [23]), 2.46. For the same compound, the remaining NAD in experiment [13] is 10 nM (inactive). Besides, the luciferase signal in experiment [14] is 116 AU (inactive).

For `C[N+](C)(C)CC(O)CC(=O)O` (stereo unspecified), the figures for the inhibition in experiment [1] and in experiment [9] were 0.15% and -11.2% (inactive), respectively. In addition, the score in experiment [2] was 1.34. This compound also came in with a rescue above control in [3] of -5.96. For the same compound, the cytochrome c release ratio in [4] stood at 0.99. This compound yielded an inhibition of aggregation in experiment [5] of 88.8%. Besides, the glutamate uptake change in experiment [6] is -5.62%. Further, the inclusion score in experiment [15] is 2. Besides, in [7], the aggregation suppression score came to 1.39. Further, in experiment [8], the parasite load remaining is 33.4% (inactive). Further, in [8], the viability came out at 63.9%. Also, the red/green cell ratio (normalised) in experiment [10] is 0.84 (inactive). In addition, the normalised cell number in experiment [10] (setting [16]) was 0.96; in experiment [10] (setting [17]) it was 0.81. In addition, the fold change in [11] (setting [18]) was 0.835 (inactive); in experiment [11] (setting [19]), 0.677. Further, the figures for the cell count in [11] (setting [20]) and in [11] (setting [21]) were 6370 and 7640, respectively. Besides, the values for the z-score in [12] (setting [22]) and in experiment [12] (setting [23]) were -0.35 (inactive) and -0.217, respectively. Further, in experiment [14], the luciferase signal was 24 AU (inactive).

As for `C1N2CN3CN1CN(C2)C3`, the inhibition in [1] was 10.1%; in [9], 6.67% (inactive). Also, the score in experiment [2] worked out at 0.91. The compound further came in with a rescue above control in experiment [3] of -6.88. Also, the cytochrome c release ratio in experiment [4] amounted to 1.01. This compound returned an inhibition of aggregation in experiment [5] of 27.8%. The glutamate uptake change in [6] was -31.9%. This compound yielded an inclusion score in experiment [15] of 2. Moreover, the aggregation suppression score in experiment [7] turned out to be 0.744. Also, the parasite load remaining in [8] is 80.4% (inactive) and 31.8% (inactive). Moreover, the viability in experiment [8] was 76.7% and 89.4%. Besides, the red/green cell ratio (normalised) in experiment [10] is 1 (inactive). In addition, the normalised cell number in experiment [10] (setting [16]) and in experiment [10] (setting [17]) was 1.13 each time. Besides, the fold change was 0.9 (inactive) and 0.915 (inactive) in experiment [11] (setting [18]); 0.914 and 0.53 in experiment [11] (setting [19]). Besides, the cell count in [11] (setting [20]) was 8000 and 12000; in [11] (setting [21]), 8890 and 13100. The z-score was -0.156 (inactive) and 0.632 (inactive) in experiment [12] (setting [22]); -0.286 and -0.336 in [12] (setting [23]). Moreover, in experiment [13], the remaining NAD is 10 nM (inactive). Also, the luciferase signal in experiment [14] was 64 AU (inactive).

In the case of `CC1(C)S[C@@H]2[C@H](NC(=O)Cc3ccccc3)C(=O)N2[C@H]1C(=O)O`, the figures for the inhibition in experiment [1] and in experiment [9] were 18.9% and 1.35% (inactive), respectively. Moreover, the score in experiment [2] is 1.32. This compound showed a rescue above control in experiment [3] of -0.92. For the same compound, the cytochrome c release ratio in [4] came out at 0.98. The compound also displayed an inhibition of aggregation in experiment [5] of 16.8%. In addition, in experiment [6], the glutamate uptake change came to 6.9%. The compound further had an inclusion score in experiment [15] of 2. In experiment [7], the aggregation suppression score stood at 1.3. The parasite load remaining in [8] is 73.8% (inactive) and 85.4% (inactive) and 69.6% (inactive). Moreover, the viability in experiment [8] was 70.9% and 69.6% and 97.7%. Moreover, the red/green cell ratio (normalised) in [10] is 1.11 (inactive). The normalised cell number in experiment [10] (setting [16]) came to 0.85; in experiment [10] (setting [17]) it was 0.94. Besides, the fold change was 0.959 (inactive) and 0.873 (inactive) in experiment [11] (setting [18]); 0.53 and 0.733 in [11] (setting [19]). For the same compound, the cell count in experiment [11] (setting [20]) is 9610 and 11500; in [11] (setting [21]), 10000 and 13200. The figures for the z-score in experiment [12] (setting [22]) and in [12] (setting [23]) were -1.02 (inactive) and -0.0384, respectively. The remaining NAD in experiment [13] was 10 nM (inactive). Further, in experiment [14], the luciferase signal was 108 AU (inactive).
